# Among all 330,000 compounds or so, about 10,000 (3%) were called active. The sample holds actives, similar compounds and a random draw of the others, so the mix is not that of the screen. Unmarked numbers belong to inactive results.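 Rule for the calls: active = inhibition of at least 50% at 8 µM in the primary screen; inactive = the rest.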
# Biological target: Protein Mdm4 (Homo sapiens) + E3 ubiquitin-protein ligase Mdm2 (Homo sapiens) (UniProt O15151+Q00987)
# Test: disruptors of Mdm2/MdmX RING complex – cell-based, luminescence, split luciferase, SaOS-2, uHTS, primary screen (AID 485346)
# Conditions: SaOS-2 split-luciferase Mdm2/MdmX complementation, at 8 µM, stronger effect = higher value
# Chain of Protein Mdm4 (Homo sapiens) + E3 ubiquitin-protein ligase Mdm2 (Homo sapiens) (O15151 whole entry, looked up): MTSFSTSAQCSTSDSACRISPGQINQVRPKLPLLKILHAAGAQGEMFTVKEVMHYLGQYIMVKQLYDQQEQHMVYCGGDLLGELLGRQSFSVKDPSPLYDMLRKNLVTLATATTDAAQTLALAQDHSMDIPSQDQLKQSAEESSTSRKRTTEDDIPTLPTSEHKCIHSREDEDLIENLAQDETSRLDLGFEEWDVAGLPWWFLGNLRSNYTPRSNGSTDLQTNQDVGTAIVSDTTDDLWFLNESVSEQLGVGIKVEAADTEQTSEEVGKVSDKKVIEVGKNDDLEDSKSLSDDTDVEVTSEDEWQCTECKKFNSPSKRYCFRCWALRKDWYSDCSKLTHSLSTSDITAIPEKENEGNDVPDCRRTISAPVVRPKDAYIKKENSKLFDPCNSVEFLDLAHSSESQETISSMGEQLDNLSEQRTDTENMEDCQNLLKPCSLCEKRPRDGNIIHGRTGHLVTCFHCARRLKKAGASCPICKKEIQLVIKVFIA
# Chain of Protein Mdm4 (Homo sapiens) + E3 ubiquitin-protein ligase Mdm2 (Homo sapiens) (Q00987 whole entry, looked up): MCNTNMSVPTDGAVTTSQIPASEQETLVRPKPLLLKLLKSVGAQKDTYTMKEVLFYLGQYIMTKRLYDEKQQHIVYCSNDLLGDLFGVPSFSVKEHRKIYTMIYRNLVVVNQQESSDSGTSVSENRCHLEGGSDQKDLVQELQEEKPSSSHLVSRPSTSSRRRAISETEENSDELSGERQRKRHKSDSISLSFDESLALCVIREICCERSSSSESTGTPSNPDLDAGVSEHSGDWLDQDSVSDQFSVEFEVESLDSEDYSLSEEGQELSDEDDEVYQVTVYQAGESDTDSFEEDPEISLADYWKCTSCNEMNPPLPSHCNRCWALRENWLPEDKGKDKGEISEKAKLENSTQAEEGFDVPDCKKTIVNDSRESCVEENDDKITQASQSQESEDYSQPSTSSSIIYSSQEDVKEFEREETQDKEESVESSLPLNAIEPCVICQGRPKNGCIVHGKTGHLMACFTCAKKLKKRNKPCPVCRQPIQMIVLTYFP
row,SMILES,inhibition
1,Cc1ccc(CNC(=O)c2c(-c3ccccc3)noc2C)cc1,-12.1%
2,Cc1ccc2nc(-c3ccccn3)cc(C(=O)Nc3ccc4c(c3)OCO4)c2c1,28.8%
3,COc1ccc(-c2n[nH]c(C)c2-c2ccc(OC)c(OC)c2)c(O)c1,62.5% (active)
4,COc1ccc(CNC(=O)c2ccc3oc(C(C)C)nc3c2)cc1,-34.8%
5,O=C(CSc1nc2ccccc2[nH]1)Nc1nc(-c2ccccc2)c(-c2ccccc2)o1,13.9%
6,CC(C)C(=O)Nc1cccc(C(=O)Nc2ccc3c(c2)OCO3)c1,-105%
7,Cn1nnnc1SCC(=O)Nc1sccc1C(N)=O,0.655%
8,CCN=c1sc(C(=O)Nc2ccccc2)c(C)n1CC,18.2%
9,C/C(=N\NC(=O)c1ccc(NS(=O)(=O)c2cccs2)cc1)c1ccc2ccccc2c1,-6.93%
10,NC(=O)C1CCN(C(=O)c2ccc(-c3ccccc3)cc2)CC1,13.3%
11,CCCCCCCCn1c2c(c(=N)c3c1CCC3)CCCC2,87% (active)
12,COc1cc(/C=C2\Oc3ccc(C#Cc4ccc(O)cc4)cc3C2=O)cc(OC)c1,62.4% (active)
13,Cc1ccccc1OCCOc1ccc([N+](=O)[O-])cc1/C=N/n1cnnc1,58.7% (active)
14,CCCCc1nc2ccccc2c(=O)n1NC(=O)c1c(O)c2cccc3c2n(c1=O)CC3,27%
15,CCCn1c(C)cc(-c2csc(NC(=O)CCc3nc4ccccc4c(=O)[nH]3)n2)c1C,13.7%
16,O=C(Nc1cccc(-c2cccc(Cl)c2)c1)C1CCN(C2CCC2)CC1,63% (active)
17,Cc1ccc(C(=O)C(=S)N2CCOCC2)cc1,10.1%
18,Cc1ccc(NC(=O)Nc2nnc(-c3ccncc3)s2)cc1,45.1%
19,Cc1cccc2cc(CN(Cc3nnnn3Cc3ccccc3)C3CCCC3)c(=O)[nH]c12,13.2%
20,Cc1cc(C(=O)COC(=O)CNC(=O)c2ccc(F)cc2)c(C)n1Cc1ccco1,56.9% (active)
21,COc1cccc(C(=O)Nc2nc3ccc(S(C)(=O)=O)cc3s2)c1,-20.5%
22,CCCCCCC12CCC(C(=O)O)(CC1)CC2,11.2%
23,O=S(=O)(O)Oc1c[nH]c2ccccc12,12.5%

row,SMILES,inhibition
1,CCC(C)c1ccc(NC(=S)N2CCCC2)cc1 (stereo not given),17.9%
2,COc1ccc2nc(Nc3nc4ccc(NC(C)=O)cc4s3)sc2c1,79.7% (active)
3,COC(=O)C(C(=O)Nc1cccc(C)n1)C1CCCCCC1 (stereo not given),10.4%
4,COc1ccc(S(=O)(=O)NCCc2c[nH]c3ccccc23)cc1OC,6.22%
5,COCCNC(=O)CSc1nc2sccc2c(=O)n1-c1ccccc1,6.49%
6,O=C1CN(C(=O)c2ccccc2F)C(c2ccc(F)cc2)c2cc(F)ccc2N1 (stereo not given),-22.4%
7,CC(Oc1ccc2ccccc2c1)C(=O)NNC(=S)NC(=O)c1ccco1 (stereo not given),19.6%
8,O=C(COC(=O)CN1C(=O)C2CCCCC2C1=O)Nc1ccc(F)c(F)c1F (stereo not given),34.5%
9,COc1cc(OC)c(/C=N/NC(=O)c2ccc([N+](=O)[O-])cc2)cc1Br,46.6%
10,CCOc1ccc(CNC(=O)C2CCCN(c3nnc(C)c4c(C)n(-c5ccccc5)nc34)C2)cc1 (stereo not given),4.48%
11,CC1Cc2ccccc2N1S(=O)(=O)c1cccc(C(=O)NCC(c2ccco2)N2CCCC2)c1 (stereo not given),6.48%
12,COc1cc2c(cc1OC)C(C)N(S(=O)(=O)c1cnc(Cl)c(Cl)c1)CC2 (stereo not given),80.7% (active)
13,CCN(CC(=O)Nc1ccccc1C(=O)NC1CC1)Cc1cccs1,30.2%
14,O=C(CCN1C(=O)c2ccccc2C1=O)NNC(=O)c1ccc(Cl)cc1Cl,-2.94%
15,Cc1onc(-c2c(F)cccc2Cl)c1C(=O)N(C)CC(=O)Nc1cccc(F)c1,-8.71%
16,CCCn1c(O)c(CN2CCCC(C)C2)c(C)c(C#N)c1=O (stereo not given),-48.3%
17,Cc1ccc(S(=O)(=O)N2[C@@H](c3ccc(Br)cc3)C(C(=O)O)=C[C@H]2CC2CCCC2)cc1,30.4%
18,Cc1ccc(N2CC(C(=O)NCCS(=O)(=O)N3CCN(c4ccccc4)CC3)CC2=O)cc1 (stereo not given),37.2%
19,Cc1cc(C(=O)COC(=O)CCCN2C(=O)c3ccccc3C2=O)c(C)n1C,6.08%
20,O=C(O)CS/C(=C\c1ccc(F)cc1)c1nc2ccccc2s1,21.7%
21,COc1cc(/C=N/NC(=O)c2cc(-c3ccccc3C)nc3ccccc23)cc(OC)c1O,-4.47%
22,COC(=O)C1=C(C(=O)OC)[C@@H]2N(C)c3ccccc3[C@@]23C[C@@H](C(=O)OC)N(C(=O)c2ccco2)C3=N1,30%

# Source: PubChem BioAssay AID485346 (Sanford-Burnham Center for Chemical Genomics, 2010)
